# This is a sample that favours compounds with a hit; in the whole collection about 21% have one here.
# Pf growth 96h = Primary qHTS for delayed death inhibitors of the malarial parasite plastid, 96 hour incubation. P. falciparum luciferase reporter growth, 96 h. Potency, µM (titrated, usually from 28.7 µM), inactives show top-dose activity change, negative = inhibition, usual class: inhibitors. 6.9% of 320,000 active; also: potency is read from the fitted curve at half-maximal effect; % is scaled to controls: 0 for no effect and ±100 for the full control effect
#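 Delayed-death screen, second-generation endpoint: infected erythrocytes, 2% hematocrit, 0.05% parasitemia final; 96 hours at 37 C, 5% CO2; luciferase detection reagent; luminescence decrease equals reduced growth.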
# Pf growth 48h = Primary qHTS for delayed death inhibitors of the malarial parasite plastid, 48 hour incubation. P. falciparum luciferase growth in erythrocytes, 48 h. Potency, µM (doses to about 28.7 µM), for the others: top-dose activity change, negative = inhibition, usual class: inhibitors. 5.9% of 310,000 active. AID 504832, 2011; also: potency is read from the fitted curve at half-maximal effect; % is scaled to controls: 0 for no effect and ±100 for the full control effect
#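 Erythrocytes infected with P. falciparum carrying an integrated firefly luciferase reporter (2% hematocrit, 0.1% parasitemia final) were exposed to compounds in RPMI 1640 with 0.5% Albumax at 37 C, 5% CO2. Growth inhibition was scored as reduced luminescence.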
# NS1 inh = qHTS Assay for Inhibitors of Influenza NS1 Protein Function | Potency, µM (top dose mostly 46.1 µM), without a hit: at the highest dose activity, positive = more growth | 0.4% of 270,000 active; calls by dose curve; also: potency is read from the fitted curve at half-maximal effect; actives are rising curves; nearly all actives have a fitted effect of over 50% in size
#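 Recovery from NS1-induced slow growth read by OD600 in budding yeast switched to galactose assay medium (pH 6.0, -URA) at 1:100 dilution. Compound 23 nl per well; the matching strain lacking NS1 serves as control.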
# Shiga inhibitor = A qHTS for Small Molecule Inhibitors of Shiga Toxin; 9.2% of 290,000 active; Vero cells, Shiga toxin protein synthesis inhibition reporter; AID 2315, 2010; inhibition, % at 38.7 µM; in the data active = inhibition mostly above about 28%, no sharp cut-off; inactive = mostly below about 43%; also: 0% is about no effect
# CHX counter = Cycloheximide Counterscreen for Small Molecule Inhibitors of Shiga Toxin | cell reporter, cycloheximide protein synthesis inhibition counterscreen | max response, % | 12% of 300,000 active; in the data active = max response mostly above about 13%, no sharp cut-off; inactive = mostly below about 14%; also: read at 38.3 µM for the half of the compounds with a filed dose; 0% is about no effect
# * marks the source's active call; other numbers are inactive results; ? = inconclusive; nt = no result given; [ ] = remark or other dose. Unless noted, calls follow the shape of the dose curve; as a rule, active = well fitted inhibition curve with a large enough effect; inconclusive = small, poorly fitted or top-dose-only effect, or another doubt; inactive = no such curve, though single readings can be large or run the other way.
SMILES,Pf growth 96h,Pf growth 48h,NS1 inh,Shiga inhibitor,CHX counter
Cc1ccc(C(=O)N2c3ccccc3N(Cc3ccccc3)C(=O)C2(C)C)cc1,7.4µM*,12µM*,-75%,9,-4
CCCSc1nnc(NC(=O)Nc2ccccc2OC)s1,19%,18%,0%,96*,34*
COc1ccc(OC)c2c1sc(=NC(=O)c1ccco1)n2C,?,nt,-12%,-8,-2
COc1ccc(CNCC(=O)Nc2ccccc2-n2cccc2)cc1,11%,0%,nt,7,10
COc1cccc(N=Nc2c(N)[nH][nH]c2=O)c1,162%,148%,17%,59*,55*
CCCN(CC(=O)Nc1ccccc1C)C(=O)/C=C/c1ccc(OCC)c(OC)c1,?,9.3µM*,nt,nt,nt
COc1ccc(CC(=O)Nc2ccccc2N2CCCC2)cc1OC,-16%,?,10%,-5,-4
Cc1cccc(NC(=O)CCNC(=O)c2ccc(Br)cc2)c1C,15%,-8%[0.00184 µM],-3%,-5,-2
CN(CC1CCOCC1)C(=O)CC1C(=O)NCCN1Cc1cccc(Oc2ccccc2)c1 (stereo unspecified),?,?,2%,-2,-2
CCCCNC(=O)c1cc2c(=O)n(CC)c3ccccc3c2s1,6.6µM*,2%[0.00184 µM],3%,-4,-7
COc1cc(CN(C)c2ncnc3sccc23)ccc1OC(F)F,13µM*,?,-8%,-3,6
Cc1ccc(C(=O)Nc2nc3ccccc3n2CCN2CCCC2)cc1,nt,?,2%,104*,38*
O=C(N/N=C/c1c(Cl)[nH]c2ccccc12)c1ccc2c(c1)OCCO2,127%,51%,-8%,60*,55*
CC1CN(c2ccc(Cl)cc2[N+](=O)[O-])CCN1S(C)(=O)=O (stereo unspecified),8%,10%,-7%,-33,1
CC(C)NC(=O)COc1coc(CN2CCN(Cc3ccccc3)CC2)cc1=O,?,6%,1%,-8,-3
COc1ccccc1OCCNC(=O)c1ccc2c(c1)OCCO2,232%,168%,nt,nt,nt
Clc1ccc(OCCN2CCOCC2)cc1Cl,26%,nt,-5%,70*,17
CC12CCC(=O)N1C(C(=O)OCc1c(Cl)cccc1Cl)CS2 (stereo unspecified),18%,4%,-2%,-4,-8
Cc1ccccc1NC(=O)/C(C#N)=C\c1ccsc1,24%,-5%,-4%,56,28*
Cc1cccc(C)c1NC(=O)CNC(=O)C1COc2ccccc2O1 (stereo unspecified),15%,18%,nt,nt,nt
Cc1nc(SCC(=O)NCCc2ccccc2)nc(C)c1C,-9%,nt,11%,-6,10
CCCCn1c(=N)n(CC(=O)c2ccco2)c2ccccc21,80%,2%,9%,-14,-3
Cc1ccc(SCc2nc(-c3ccncc3)no2)cc1,2%,?,-9%,66*,20*
C=C1C(=O)O[C@@H]2C[C@@H](C)[C@@H]3C=CC(=O)[C@@]3(C)[C@@H](O)[C@H]12,1µM*,0.83µM*,?,-17,-10
COc1ccc(NC(=O)Cn2c(=O)oc3cc(Cl)ccc32)c(OC)c1,?,-5%,-1%,-8,10
SMILES,Pf growth 96h,Pf growth 48h,NS1 inh,Shiga inhibitor,CHX counter
O=C(Cn1c(=O)oc2ccccc21)N1CCN(c2ccccc2)CC1,13µM*,13%,1%,-4,-1
CC1(C)Cc2ccccc2-c2nnc(-c3ccc4ccccc4n3)n21,?,0%,8%,7,2
Cc1ccc(OC(=O)Nc2ccccc2)cc1,68%,10µM*,nt,65*,43*
COc1ccccc1Nc1nnc(SCC(=O)Nc2nc(-c3ccc(F)cc3)cs2)s1,13µM*,1%,?,-9,5
N#C/C(=C/c1ccc(N2CCCCCC2)o1)c1cccc(F)c1,nt,-15%,-8%,4,14
COC(=O)c1ccc(OCc2nc(N)nc(N3CCOCC3)n2)cc1,-27%,1%,6%,24,-6

# Source: PubChem
